AmpC inh detg: AmpC beta-lactamase inhibition with detergent present; hit rate 0.041% among 370,000; Potency, µM (series often up to 114 µM), for the others: at the top dose activity change, negative = inhibition, most hits filed as inhibitors; AmpC hydrolysis of nitrocefin, absorbance 480 nm, 0.01% Triton; AID 485294; P00811;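 note: potency is the fitted concentration of half-maximal effect; 0% = no-compound wells and -100% = no-enzyme wells; nearly all actives have a fitted effect of over 25% in size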
Target sequence (P00811 whole entry, looked up): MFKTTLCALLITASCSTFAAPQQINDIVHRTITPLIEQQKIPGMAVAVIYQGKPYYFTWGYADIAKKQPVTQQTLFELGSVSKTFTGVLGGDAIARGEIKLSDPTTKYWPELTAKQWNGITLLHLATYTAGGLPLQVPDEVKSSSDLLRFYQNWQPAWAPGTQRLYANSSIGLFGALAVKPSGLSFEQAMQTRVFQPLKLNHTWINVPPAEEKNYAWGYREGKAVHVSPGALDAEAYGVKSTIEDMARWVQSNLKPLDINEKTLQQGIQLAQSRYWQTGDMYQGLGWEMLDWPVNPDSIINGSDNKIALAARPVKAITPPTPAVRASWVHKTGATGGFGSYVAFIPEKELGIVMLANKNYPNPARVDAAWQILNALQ
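AmpC (5.3 nM in the dispensed reagent) in 20 mM phosphate pH 7.0 with 0.01% (detergent screen) or 0.0001% Triton X-100 was preincubated with compounds for 15 min at room temperature. Nitrocefin was then added from an 800 uM solution, and hydrolysis was followed at 480 nm.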
AmpC no deterg: inhibitors of E. coli AmpC beta-lactamase without detergent. P00811. AmpC nitrocefin hydrolysis, absorbance 480 nm, 0.0001% Triton. Potency, µM (doses to about 57.1 µM), for inactives: top-dose activity change, negative = inhibition, usual class: inhibitors. hit rate 0.52% among 330,000. AID 485341;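 note: potency is the fitted concentration of half-maximal effect; plate controls were no compound for no effect and no enzyme for full effect; nearly all actives have a fitted effect of over 20% in size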
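20 mM phosphate pH 7.0 + 0.01% (detergent screen) or 0.0001% Triton X-100; 5.3 nM AmpC reagent; cpd preinc 15 min RT; nitrocefin (800 uM stock) to start; A480 q20 s × 4 min; Activity was normalised to no-enzyme and no-compound control wells.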
FMDV antiviral: antivirals against foot and mouth disease virus | FMDV antiviral cell-based qHTS | hit rate 1.2% among 410,000 | Potency, µM (top dose mostly 57.9 µM), inactives show at the top dose activity change, negative = inhibition, usual class: inhibitors; calls by dose curve; tested in HEK293T cells; note: read-out not given here; potency is the fitted concentration of half-maximal effect; nearly all actives have a fitted effect of over 45% in size
HCMV inh: human cytomegalovirus inhibition | hit rate 4.5% among 410,000 | HFF cells, HCMV-luciferase reporter, 72 h; active compounds read low | AID 1259415 | activity change, negative = inhibition, % at 57.5 µM; in the data active = activity change below about -60%; inconclusive = no clear call, values can overlap the other calls; inactive = above about -39%
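Cell-based, HFFs, 1000 cells/well, 16 h 37C; cpds in DMSO + HCMV-luc, MOI 1 PFU/cell; 72 h 37C; OneGlo luminescence after 5 min RT; norm. to buffer vs Salinomycin 10uM.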
HCV inh: HCV inhibition | Huh7.5.1 HCVcc-Cre infection, luciferase reporter, 44 h | Potency, µM (top dose mostly 41.8 µM), for the others: at the highest dose activity change, negative = inhibition, most hits filed as inhibitors | hit rate 3.4% among 340,000; note: potency is the fitted concentration of half-maximal effect
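Whole-lifecycle infectious HCVcc-Cre system; cells 1,000/well, compound then virus (~0.5 moi) added 4 h after plating, 44 h culture. Luciferase read 15 sec following 15 min substrate incubation, room temp.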
Numbers without * were called inactive; u = inconclusive; x = no result shown. Compounds with a hit are over-represented: about 7.3% of the library has one in this group of screens. Unless noted, calls come from the whole dose curve; as a rule, active = well fitted curve in the direction sought with a large enough effect; inconclusive = small, poorly fitted or top-dose-only effect, or another doubt; inactive = no such curve, though single readings can be large; an effect the other way counts as inactive or inconclusive. Unless noted, % is set by controls: 0 for no effect and ±100 for the full control effect.

SMILES	AmpC inh detg	AmpC no deterg	FMDV antiviral	HCMV inh	HCV inh
CC(C)CCn1c(SCC(=O)NC2CCS(=O)(=O)C2)nc2cc(Cl)ccc2c1=O (stereo unspecified)	u	4%	-27%	-10	2%
Cc1ccccc1C(=O)Nc1nc2c(s1)CC(C(C)(C)C)CC2 (stereo unspecified)	17%	x	-11%	-66*	x
Cc1ccc(-n2nc(CC#N)c(C#N)c2N)cc1	u	-18%	-8%	-6	-3%
CCn1c(CNC(=O)C23CC4CC(CC(C4)C2)C3)nnc1SCC(=O)Nc1ccccc1	u	x	-20%	-1	x
CCC(=O)Nc1sc2c(c1C(N)=O)CCC2	-16%	21%	5%	-22	-27%
S=C(Nc1ccc(Cl)cc1)Nc1cccc2cnccc12	-14%	-53%	-6%	-98*	u
CCCCCCCN(C(=O)CCl)c1ccccc1C	-14%	-23%	u	-83*	u
Clc1cccc(Nc2nccc3[nH]c(-c4ccncc4)nc23)c1	x	x	x	-5	x
Cc1c(CCOC(=O)c2ccc(N3CCOCC3)c([N+](=O)[O-])c2)sc[n+]1CC#N	2%	15%	u	-36	16µM*
CCc1c(C)nc2ncnn2c1N1CCC(C(=O)NCc2cccs2)CC1	-2%	-9%	-17%	-26	u
Cc1ccc(S(=O)(=O)Nc2nc3ccccc3s2)cc1	u	-18%	95%	45	11%
O=C(NCc1ccccc1)[C@H]1[C@H](CO)[C@H]2Cn3c(cccc3=O)[C@H]2N1Cc1ccccc1F	x	x	x	-5	x
CC(=O)c1cn(CC(=O)Nc2c(C)cccc2C)c2ccccc12	u	20%	u	-75*	5.6µM*
Cc1ccc(NC(=O)NC(=O)COc2c(F)c(F)cc(F)c2F)c(C)c1	x	-14%	1%	-32	-2%
COC(=O)/C=C1/N/C(=N\c2nc(C)cc(C)n2)N(c2cccc(C)c2)C1=O	2%	-6%	28µM*	u	5%
CCOc1ccc(CNCc2c(C(=O)O)c(C)n(Cc3ccc(F)cc3Cl)c2C)cc1	-6%	x	-23%	-2	x
CCOC(=O)C1CCN(C(=O)COC(=O)CNS(=O)(=O)c2ccc(SC)c([N+](=O)[O-])c2)CC1	x	x	-4%	0	25%
O=S(=O)(Nc1ccc(N=Nc2ccc(O)c3ccccc23)cc1)c1ccccc1	-1%	-24%	-19%	-19	u
CCCCc1nn2c(=O)cc(COC(=O)c3ccc(NC(=O)C4CCCCC4)cc3)nc2s1	18%	x	u	106	x
CCN(C(=O)COC(=O)c1c(-c2ccccc2)noc1C)C1CCS(=O)(=O)C1 (stereo unspecified)	19%	0%	7%	5	-4%
CC(=O)Nc1nc2ccccc2n1Cc1ccccc1Cl	0%	23%	u	-96*	-34%
O=C(CCl)N1CCN(S(=O)(=O)c2ccc3ccccc3c2)CC1	4%	1%	25µM*	-98*	u
COc1ccc(CC2NCCC3(O)CCCCC23)cc1 (stereo unspecified)	-10%	4%	-15%	-8	7%
Cc1ccc(NC(=O)c2cccc(S(=O)(=O)N3CCN(c4ccc(F)cc4)CC3)c2)nc1	-1%	-38%	u	-77*	u
CCOc1ccc(NS(=O)(=O)c2ccc(C(=O)N(CC)CC(=O)NCc3cccs3)cc2)cc1	4%	30%	-18%	17	-21%
SMILES	AmpC inh detg	AmpC no deterg	FMDV antiviral	HCMV inh	HCV inh
Cc1ccc(-c2c[n+](CC(=O)Nc3nc(-c4ccccc4)cs3)c3n2CCC3)cc1	3%	74%	-11%	17	6.3µM*
O=C(Nc1ccc(Oc2ccccc2)cc1)c1csc(COCCO)n1	x	x	0%	-81*	x
COc1ccc(-c2csc(N3CCC(C(N)=O)(N4CCCCC4)CC3)n2)cc1	2%	20%	x	-81*	u
COc1ccccc1CCNc1ncnc2sc(C(=O)N3CCCCC3)c(C)c12	x	x	-28%	x	x
CCc1nc2cc(C(=O)N[C@H]3CCCCNC3=O)cc(NC(=O)c3ccccc3OC)c2n1C	x	x	-20%	x	x
CN(c1ccccc1)S(=O)(=O)c1cccc(NC(=O)CSc2nncs2)c1	-5%	-42%	10µM*	-30	u
O=C(c1cccc(S(=O)(=O)N2CCN(c3ccc(F)cc3)CC2)c1)N1CCCC(C(F)(F)F)C1 (stereo unspecified)	-10%	u	u	-61*	u
